Source: PubChem BioAssay (National Center for Advancing Translational Sciences (NCATS))
The list is not random: actives were taken first. Their share in the collection is about 4%.
p53null 32C kill: p53 null cell cytotoxicity, permissive temperature; H1299-neo p53 null cells, ATP luminescence, 24 h, 32C; Potency, µM (doses to about 46.1 µM), for inactives: top-dose activity change, negative = cytotoxicity, actives largely listed as cytotoxic; hit rate 0.62% among 55,000;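 also: potency is read from the fitted curve at half-maximal effect; 0% = DMSO only and -100% = full killing by 100 µM tamoxifen; nearly all actives have a fitted effect of over 55% in size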
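Luminescent ATP readout gave cell viability of p53-null H1299-neo cells after a 24 h compound exposure at the permissive 32C. Titrations ran up to 46 uM, and AC50s were fitted with the standard Hill equation.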
NTMT1 inh: inhibitors of human N-terminal methyltransferase NTMT1. Q9BV86. NTMT1 MTase-Glo SAH luminescence, purified enzyme. Potency, µM (series often up to 114 µM), for inactives: at the top dose activity change, negative = inhibition, most hits filed as inhibitors. hit rate 2.5% among 59,000;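 also: potency is read from the fitted curve at half-maximal effect; plate controls were DMSO vehicle for no effect and no enzyme for full effect; nearly all actives have a fitted effect of over 65% in size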
p53null 39C kill: selectivity test: cytotoxicity in p53 null cells, nonpermissive temperature; AID 904; H1299 p53-null (neo) cells, 39C, ATPlite viability, 24 h; hit rate 0.97% among 55,000; Potency, µM (highest dose often 46.1 µM), for inactives: at the top dose activity, negative = cell killing, usual class: cytotoxic;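 also: potency is read from the fitted curve at half-maximal effect; 0% = DMSO only and -100% = full killing by 100 µM tamoxifen; nearly all actives have a fitted effect of over 50% in size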
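Following overnight plating at 37C (600 cells/well), H1299-neo or H1299-p53A138V cells are dosed up to 46 uM. Incubation lasts 24 hr at 39C before ATP detection.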
Sfp qHTS opt: Sfp PPTase inhibition, chemistry optimization. purified Sfp PPTase enzyme activity, qHTS. hit rate 78% among 230. AID 540350. shares compounds with NTMT1 inh. Potency, µM (titrated, usually from 114 µM), inactives show top-dose activity change, negative = inhibition, actives largely listed as inhibitors
HM489 growth: reduces growth of B. subtilis HM489 strain; shares compounds with NTMT1 inh; B. subtilis HM489 (acpS-) growth, BacTiter-Glo, 5 h; Potency, µM (titrated, usually from 114 µM), for inactives: top-dose activity change, negative = inhibition, usual class: inhibitors; hit rate 50% among 220
Sfp gel opt: inhibits B. subtilis Sfp PPTase in gel assay; shares compounds with NTMT1 inh; purified Sfp PPTase, gel-based product detection; Potency, µM (doses to about 250 µM), without a hit: at the highest dose activity change, negative = inhibition, actives largely listed as inhibitors; hit rate 54% among 220
Sfp inh gel: inhibits B. subtilis Sfp PPTase in gel-based assay. purified Sfp PPTase, gel-based product detection. Potency, µM (titrated, usually from 250 µM), for inactives: at the top dose activity change, negative = inhibition, actives largely listed as inhibitors. AID 602362. hit rate 90% among 45. shares compounds with NTMT1 inh
Sfp SAR2: inhibits B. subtilis Sfp PPTase in second SAR round | Potency, µM (doses to about 57.1 µM), inactives show top-dose activity change, negative = inhibition, usual class: inhibitors | purified Sfp enzyme, PPTase activity, qHTS | hit rate 87% among 230 | shares compounds with NTMT1 inh
hGST ctr: inhibits hGST A1-1 in Sfp inhibitor counter-screen | shares compounds with NTMT1 inh | hGST A1-1 enzyme activity counter-screen, qHTS | Potency, µM (doses to about 114 µM), without a hit: top-dose activity change, negative = inhibition, most hits filed as inhibitors | 55 tested, under 10 active | AID 602391
HSD17B4 counter: counter-screen for HPGD inhibitors: human HSD17B4 inhibition; hit rate 10% among 230; Potency, µM (titrated, usually from 57.1 µM), inactives show top-dose activity change, negative = inhibition, usual class: inhibitors; AID 743187; shares compounds with NTMT1 inh; purified HSD17B4, estradiol/NAD+, NADH fluorescence
ALDH1A1 inh: inhibits human ALDH1A1, off-target for HPGD inhibitors; shares compounds with NTMT1 inh; recombinant ALDH1A1, NADH fluorescence, propionaldehyde/NAD+; Potency, µM (top dose mostly 57.1 µM), for inactives: at the highest dose activity change, negative = inhibition, most hits filed as inhibitors; hit rate 93% among 230; AID 743195
* = called active by the depositor; ? = inconclusive; . = no result shown; [ ] = remark or other dose. Calls follow the shape of the dose curve; as a rule, active = well fitted curve in the direction sought with a large enough effect; inconclusive = small, poorly fitted or top-dose-only effect, or another doubt; inactive = no such curve, though single readings can be large; an effect the other way counts as inactive or inconclusive.

SMILES | p53null 32C kill | NTMT1 inh | p53null 39C kill | Sfp qHTS opt | HM489 growth | Sfp gel opt | Sfp SAR2 | HSD17B4 counter | ALDH1A1 inh | others
Cc1ccc(S(=O)(=O)N2CCN(c3ccc(C(F)(F)F)cc3[N+](=O)[O-])CC2)cc1 | 16% | . | . | . | . | . | . | . | .
COc1ccc(NC(=S)Nc2cc(C)cc(C)n2)cc1OC | . | . | 20% | . | . | . | . | . | .
Cc1ccc(-c2ccc(=O)n(CC(=O)N(C)C(C)c3ccco3)c2)cc1 (stereo unspecified) | . | -1% | . | . | . | . | . | . | .
Cc1cc(C)nc(NC(=S)N2CCN(Cc3c(F)cccc3Cl)CC2)c1 | . | -19%[57.5 µM] | . | 8.3µM* | -23% | -42% | ? | -12% | 11µM*
Cc1cc(C)nc(NC(=S)N2CCN(c3ccc([N+](=O)[O-])cc3Cl)CC2)c1 | . | 28µM* | . | 1.5µM* | -17% | 2µM* | 0.81µM* | 19µM* | 0.68µM* | Sfp inh gel=1.5µM*;hGST ctr=0%
C=C(C)C1CC2(CO)C(=CC1=O)CCC(O)C2C (stereo unspecified) | . | -7%[57.5 µM] | . | . | . | . | . | . | .
Nc1ncnc(Nc2ccc(OCc3ccccc3)c(Cl)c2)c1/C=N/OCCN1CCOCC1 | . | 6% | . | . | . | . | . | . | .
Cc1cc(C)nc(NC(=S)N2CCN(c3ccc4ncccc4c3[N+](=O)[O-])CC2)c1 | . | ? | . | 5.9µM* | -21% | -59% | 2.9µM* | -16% | 19µM*
COc1ccc(C)cc1NC(=S)N1CCN(c2ccccn2)CC1 | 2% | . | . | . | . | . | . | . | .
COc1ccnc(NC(=S)N2CCN(c3cccc(C(F)(F)F)n3)CC2)c1 | . | ? | . | 47µM* | -15% | ? | 5.8µM* | 24% | 8.6µM*
C[C@@H]([C@@H](O)c1ccc(O)cc1)N1CCC(O)(c2ccccc2)CC1 | . | 2%[57.5 µM] | . | . | . | . | . | . | .
Cc1cc(C)nc(NC(=S)N2CCN(c3ccc(Cl)c(Cl)c3Cl)CC2)c1 | . | ? | . | 2.4µM* | 7.4µM* | ? | 0.73µM* | -23% | 19µM*
Cc1cc(C)nc(NC(=O)CCC2CCCC2)c1 | -14% | . | -1% | . | . | . | . | . | .
COc1cc(NC(=S)N2CCN(c3ccccn3)CC2)cc(OC)c1 | . | . | -2% | . | . | . | . | . | .
Cc1cc(C)nc(NC(=S)N2CCN(c3cc(Cl)c(Cl)cc3Cl)CC2)c1 | . | ? | . | 4.7µM* | ? | 5µM* | 3.2µM* | -22% | 22µM*
CC(NC(=O)Cc1cc(F)cc(F)c1)C(=O)NC1C(=O)N(C)c2ccccc2-c2ccccc21 (stereo unspecified) | . | 5%[57.5 µM] | . | . | . | . | . | . | .
N#Cc1c(-c2cc(C(F)(F)F)cc(C(F)(F)F)c2)no[n+]1[O-] | . | 5% | . | . | . | . | . | . | .
